Measured values as given in PubChem BioAssay AID1851 (National Center for Advancing Translational Sciences (NCATS), 2009).
Several values for one entry are separate records, joined by “and”; a condition that tells them apart may be missing. Equal entries are not always repeated. In all, about 16,000 compounds went through this assay and about 5,800 (36%) were called active. Inconclusive results (about 23%) are left out. The call rests on the fitted dose curve; in most records, active means well fitted curve in the direction sought with a large enough effect; inconclusive means small, poorly fitted or top-dose-only effect, or effect the other way; inactive means no such curve, though single readings can be large or run the other way. This is one part of the list. The source holds several records for some structures; these can differ, active in one and inactive in another.

The compounds below were run against Cytochrome P450 2C19 (Homo sapiens) (UniProt P33261) (assay: Cytochrome panel assay with activity outcomes). Details: recombinant CYP, pro-luciferin dealkylation, luminescence, p450-cyp2c19; series mostly up to 57.1 µM; activity, negative = inhibition: at the top concentration.
On the % scale 0 is the no-effect control and ±100 the full control effect.

Chain of Cytochrome P450 2C19 (Homo sapiens) (P33261 whole entry, looked up): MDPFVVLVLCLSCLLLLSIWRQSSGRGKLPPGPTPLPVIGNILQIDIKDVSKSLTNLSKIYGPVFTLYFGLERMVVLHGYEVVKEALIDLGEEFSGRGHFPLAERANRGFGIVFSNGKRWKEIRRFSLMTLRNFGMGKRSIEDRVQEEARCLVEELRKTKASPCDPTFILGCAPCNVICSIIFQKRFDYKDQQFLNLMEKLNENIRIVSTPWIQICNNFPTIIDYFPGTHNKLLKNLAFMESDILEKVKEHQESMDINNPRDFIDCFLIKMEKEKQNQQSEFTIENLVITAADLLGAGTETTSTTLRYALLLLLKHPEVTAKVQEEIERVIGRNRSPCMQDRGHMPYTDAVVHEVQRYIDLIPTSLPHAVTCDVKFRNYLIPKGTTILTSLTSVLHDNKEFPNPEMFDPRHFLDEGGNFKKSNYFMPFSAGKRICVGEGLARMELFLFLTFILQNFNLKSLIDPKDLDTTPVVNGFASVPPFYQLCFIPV

Compound	activity, negative = inhibition	AC50
CC(C)(C)NC(=O)C(=O)N/N=C/c1ccc(Br)cc1		14.1 µM (active)
CC(C)(C)c1cc2c(O)c(c1)Cc1cc(C(C)(C)C)cc(c1O)Cc1cc(C(C)(C)C)cc(c1O)Cc1cc(C(C)(C)C)cc(c1O)Cc1cc(C(C)(C)C)cc(c1O)Cc1cc(C(C)(C)C)cc(c1O)Cc1cc(C(C)(C)C)cc(c1O)Cc1cc(C(C)(C)C)cc(c1O)C2	-8.28% [at 11.4 µM] (inactive)	
NS(=O)(=O)c1ccc(NC(=O)Nc2cccc3ccccc23)cc1	2.76% [at 11.4 µM] (inactive)	
Cc1ccc(-n2cc(C(=O)c3ccc4ccccc4c3O)cn2)cc1	-25% (inactive)	
Cc1cccc(NC(=S)c2nc3ccccc3s2)c1		5.62 µM (active)
CNc1nc(-c2ccc(N(C)C)cc2)nc2ccccc12		25.1 µM (active)
O=C(O)c1c(Cl)c(Cl)c(Cl)c(Cl)c1C(=O)Nc1ccc2cn[nH]c2c1	-27.8% [at 11.4 µM] (inactive)	
CCN(C(=O)Cn1c(=O)oc2ccccc21)c1cccc(C(F)(F)F)c1		3.55 µM (active)
O=C(NCCc1ccc(Cl)cc1)Nc1cccc(Cl)c1		0.891 µM (active)
CCc1n[nH]c(=S)n1/N=C/c1ccc2c(c1)OCO2	-11.1% (inactive)	
O=C(Nc1cc(C(F)(F)F)ccc1-n1cncn1)c1ccc(Br)cc1		2.24 µM (active)
CCCc1nnc(SCC(=O)N2C(C)CCCC2C)n1CCCOC (stereo not drawn)		28.2 µM (active)
C[C@H]1O[C@@H](CC(=O)O)Cc2c1c(O)c1c(O)cc(-c3cc(=O)c4c(=O)c5c(c(=O)c=4c3=O)C[C@H](CC(=O)O)O[C@@H]5C)c(O)c1c2O	-5.68% [at 11.4 µM] (inactive)	
O=C(NCc1ccco1)c1cc(C(=O)C2CC2)c[nH]1		25.1 µM (active)
CCN(c1ccc(NC(=O)COC(=O)c2ccc3ccccc3n2)cc1)C(C)C		4.47 µM (active)
CCS(=O)(=O)N1CCC(C(=O)NCCCN2CCCC2)CC1	-1.56% (inactive)	
Cc1cc(OCC(F)(F)C(F)(F)C(F)(F)C(F)(F)C(F)(F)C(F)F)nc(N)n1		3.16 µM (active)
Clc1ccc(Cn2c(CN3CCCC3)nc3ccccc32)cc1		0.2 µM (active)
CC(C)Oc1ccc(C2CC(=O)NC3=C2C(=O)CCC3)cc1 (stereo not drawn)		22.4 µM (active)
COC(=O)c1sccc1-c1ccc(C(=O)Nc2cccnc2)o1		3.16 µM (active)
COC(=O)[C@@]1(Cc2ccc(OC)cc2)[C@H]2c3cc(C(=O)N(C)C)[nH]c3C[C@H]2CN1C(=O)c1ccccc1		5.01 µM (active)
C=CCn1c(NCc2ccccc2)nc2ccccc21		3.16 µM (active)
CN1CCCC2(CCN(S(=O)(=O)c3ccccc3)CC2)C1	1.18% (inactive)	
S=C(S)O[C@@H]1C[C@@H]2C[C@H]1[C@@H]1CCC[C@H]21		15.8 µM (active)
CN(C)c1ncc2nc(-c3cc(F)cc(F)c3)c(=O)n(C[C@H]3CCCO3)c2n1	-6.59% (inactive)	

Compound	activity, negative = inhibition	AC50
COc1ccc(C(=O)N2CCC[C@@]3(CCN(Cc4cc(C(F)(F)F)cc(C(F)(F)F)c4)C3)C2)cc1	13.4% (inactive)	
CCOC(=O)c1c(NC(=O)Cn2nc([N+](=O)[O-])c(Br)c2C)sc2c1CCC(C)C2 (stereo not drawn)		8.91 µM (active)
Cc1nc2ncnn2c(C)c1CCC(=O)N1CCN(C(=O)c2ccco2)CC1	-5.78% (inactive)	
Cc1cc(C)c2nc3c(c([C@H](O)[C@@H]4CCCCN4)c2c1)CC/C3=C/c1ccc(Cl)cc1	-6.83% [at 11.4 µM] (inactive)	
COc1ccc(/C=N/NC(=O)c2ccn[nH]2)cc1COc1ccc(F)cc1		3.55 µM (active)
NC(=S)SCCC(=O)O	-6.93% [at 11.4 µM] (inactive)	
Cc1c(Nc2ncccc2C(=O)O)cccc1C(F)(F)F	-12.7% [at 25.6 µM] (inactive)	
O=C1[C@H]2[C@H]3[C@H](O)[C@H](O)C/C(=N/OC[C@@H](O)COCc4ccco4)[C@@H]3CC[C@@H]2C(=O)N1Cc1ccc2c(c1)OCO2	-24.6% [at 11.4 µM] (inactive)	
CCOC(=O)N/N=C/c1ccc(C)o1	-11.5% (inactive)	
COc1cc(OC)cc(C(=O)Nn2cc(C(=O)N3CCN(C)CC3)c3ccccc3c2=O)c1	-11.9% (inactive)	
N[C@H](Cc1ccc(Cl)cc1)C(=O)O	7.86% (inactive)	
c1cnc(N2CCN(Cc3ccc4c(c3)OCO4)CC2)nc1		2 µM (active) and 631 nM (active) and inactive
C=CCSc1nc2ccccc2n1C(=O)/C=C/c1cc(OC)c(OC)c(OC)c1		2.24 µM (active)
CC(C)OC(=O)c1cc2c(ccn2C)n1CC(=O)N1CCC(Cc2ccccc2)CC1		14.1 µM (active)
O=C(c1cnccn1)N1CCC[C@@]2(CCN(c3ncccn3)C2)C1		inactive
CCN1CCc2c(sc(NC(=S)NC(=O)c3ccccc3)c2C#N)C1	-59.3% (inactive)	
CC(=O)Nc1ccc(N2CCCCC2)cc1		31.6 µM (active)
Cc1c(S(=O)(=O)O)ccc(N=Nc2c(O)c(C(=O)O)cc3ccccc23)c1Cl	14.5% [at 11.4 µM] (inactive)	
CCC[C@@H]1O[C@@H]2C[C@@H]3[C@H]4CCC5=CC(=O)C=C[C@@]5(C)[C@H]4[C@H](O)C[C@@]3(C)[C@@]2(C(=O)CO)O1	-18.8% [at 25.6 µM] (inactive)	
CCOc1ccc(OCCOCCN2CCc3ccccc3C2)cc1		14.1 µM (active)
Cc1cccc(CNc2ncncc2-c2ccc3c(c2)OCO3)c1		0.501 µM (active)
CN1CCN(CCc2ccc(Cl)c(Cl)c2)CC1	-37.7% (inactive)	
COc1ccc([N+](=O)[O-])cc1NC(=O)CC(C)c1ccccc1 (stereo not drawn)		3.55 µM (active)
N#CCCn1c(=O)c(-c2ccccc2)nc2cnc(Nc3ccccc3)nc21	-8.35% (inactive)	
CCNc1ncc2nc(C)c(=O)n(CCc3ccccc3)c2n1		0.316 µM (active)

Compound	activity, negative = inhibition	AC50
Nc1c(C(=O)NCc2ccccc2)sc2nc3c(cc12)C(=O)CCC3	-22.7% (inactive)	
CC1=CC(=O)N(c2cccc(C(F)(F)F)c2)C1c1ccc(Cl)cc1 (stereo not drawn)		2.24 µM (active)
Cc1ccc(C(=O)NN2CCOCC2)cc1	6.29% (inactive)	
O=C(c1cc(C(F)(F)F)cc(C(F)(F)F)c1)N1CCC[C@@]2(CCN(c3ccccn3)C2)C1	-29.6% (inactive)	
Cc1ccccc1Cn1c(Cc2ccccc2)nc2ccccc21		2 µM (active)
O=C(c1csnn1)N1CCC2(CCCN(c3ccc(-c4ccccc4)cc3)C2)CC1	-15.8% (inactive)	
O=c1nc2ccccc2c2n1CC(CN1CCN(c3cccc(Cl)c3)CC1)N2 (stereo not drawn)	-22.4% (inactive)	
N[C@@H](CSC(=O)c1ccccc1)C(=O)O	16.7% [at 11.4 µM] (inactive)	
O=C(NC1(C(F)(F)F)C(=O)Nc2c1c(=O)[nH]c(=O)n2-c1ccc(F)cc1)c1cccnc1 (stereo not drawn)	-21.4% (inactive)	
CCC(Sc1ncccc1C(=O)O)C(=O)N1CCOCC1 (stereo not drawn)	-22.1% (inactive)	
CCOC(=O)c1c(C)nc2sc3c(=O)n(-c4ccc(C)cc4)cnc3c2c1-c1ccc(OC)cc1		1.26 µM (active)
Cc1[nH]c(N)nc(=S)c1CCCNc1ccccc1		2 µM (active)
O=C(Nc1cccc(F)c1)N1CC2(CCN(C(=O)c3csnn3)CC2)C1	-37.6% (inactive)	
COC(=O)Cc1c(C)nc2nc(NCc3ccccc3OC)[nH]n2c1=O	-29.7% (inactive)	
C=CCC(C)(NCc1ccccc1)c1ccco1 (stereo not drawn)		11.2 µM (active)
Cc1cc(O)c(C(C)C)cc1C1(c2cc(C(C)C)c(O)cc2C)OC(=O)c2ccccc21		3.16 µM (active)
COc1ccc(C2(CNC(=O)/C=C/c3ccco3)CCCC2)cc1OC		7.94 µM (active)
N#Cc1cccc(-c2nc3cnc(N4CCOCC4)nc3n(C3CC3)c2=O)c1	-17.4% (inactive)	
Cc1ccccc1CS(=O)(=O)Cc1ccc(C(=O)NCc2cccnc2)o1		3.55 µM (active)
Cc1sc(NC(=O)/C=C/c2ccc(C(C)C)cc2)c(C#N)c1C	-24.8% (inactive)	
CC1CCCN(C/C=C/c2ccccc2[N+](=O)[O-])C1 (stereo not drawn)		8.91 µM (active)
CS(=O)(=O)N1CCC2(CCN(C(c3ccccc3)c3ccccc3)CC2)CC1	-10.5% (inactive)	
CC(C)C(=O)Nc1ccc(C(=O)NNC(=O)C(c2ccccc2)c2ccccc2)cc1		inactive
CCNc1ncc2nc(C)c(=O)n(CCC#N)c2n1	-8.35% (inactive)	
COc1ccc(Oc2ncc3nc(-c4cccs4)c(=O)n(C)c3n2)cc1	-22.2% (inactive)	

Compound	activity, negative = inhibition	AC50
C[C@@](N)(Cc1c[nH]c2ccccc12)C(=O)O	34.7% [at 11.4 µM] (inactive)	
COc1ccc2[nH]cc(CCNc3nc(-c4ccoc4)nc4ccccc34)c2c1		1.58 µM (active)
O=c1c(-c2ccc(O)cc2)coc2cc(O)ccc12		10 µM (active)
CCOC(=O)N/N=C1/C[C@@H](O)[C@@H](O)[C@@H]2[C@@H]3C(=O)N([C@@H](C)c4ccccc4)C(=O)[C@H]3CC[C@H]12	12.9% [at 11.4 µM] (inactive)	
Cc1ccc(CN(C(=O)c2cc3ccccc3oc2=O)C2CCS(=O)(=O)C2)cc1 (stereo not drawn)		14.1 µM (active)
COc1ccc(-c2cc(=O)c3c(O)cc(O)cc3o2)cc1		1 µM (active)
CCNC(=O)COC(=O)c1cc(-c2ccc(OC)cc2)nc2ccccc12		11.2 µM (active)
O=C(CSc1ncnc2nc[nH]c12)c1ccccc1	6.64% [at 11.4 µM] (inactive)	
Cc1cccc(C(=O)NC(=S)N2CCN(C)CC2)c1	18.4% (inactive)	
COc1ccc(-n2c(=O)c(-c3cccs3)nc3cncnc32)cc1		15.8 µM (active)
C[C@H]1C[C@H]2[C@H]3CCC4=CC(=O)C=C[C@@]4(C)[C@]3(F)[C@H](O)C[C@]2(C)[C@@]1(O)C(=O)COP(=O)(O)O	18.4% [at 11.4 µM] (inactive)	
Nc1nc2c(C(=O)NCc3cccs3)nnn2c2cccc(Cl)c12	12.5% [at 11.4 µM] (inactive)	
N#Cc1cccc(-c2nccc(NCc3cccs3)n2)c1		3.98 µM (active)
COc1ccccc1CNc1ncnc2ccc(-c3ccc4c(c3)OCO4)cc12		3.16 µM (active)
COc1ccc(C(NC(=O)c2ccc(-c3ccccc3)cc2)c2ccccc2)cc1 (stereo not drawn)	-5% (inactive)	
O=C(NC(=S)N(Cc1ccccc1)Cc1ccccc1)c1ccccc1F		2.24 µM (active)
COC(=O)c1ccc(/C=N\NC(=O)c2ccc(C)cc2Cl)cc1		5.01 µM (active)
FC(F)(F)c1cnc(/C=C/Nc2ccccc2Cl)c(Cl)c1	-25.2% (inactive)	
COc1ccc2[nH]cc(CCNc3ncnc4ccc(-c5c(C)noc5C)cc34)c2c1		3.98 µM (active)
O=C(NC(=S)Nc1ccc(C(=O)N2CCOCC2)cc1)c1ccc([N+](=O)[O-])cc1	3.86% (inactive)	
CCC(C)c1ccc(Nc2ncccc2C#N)cc1 (stereo not drawn)		4.47 µM (active)
Cc1nn(Cc2ccccc2Cl)c(C)c1NC(=O)CCCn1nc(C)c([N+](=O)[O-])c1C	-20.6% (inactive)	
CC1(C)S[C@@H]2[C@H](NC(=O)[C@@H](N)c3ccccc3)C(=O)N2[C@H]1C(=O)O[C@H]1OC(=O)c2ccccc21	-21% [at 25.6 µM] (inactive)	
